Compound activity as filed in PubChem BioAssay.
RBX1-CUL1 inh = blocks human RBX1-Cullin-1 di-ubiquitin formation; in vitro K48 di-Ub FRET, acceptor:donor ratio, 45 min; inhibition, % at 10 µM; P62877+Q13616; actives 0.6% (n = 140,000); in the data active means inhibition above about 25%
* hit, by the source's call. Many of the other results were omitted from the sample, so hits are more common in it than they were.

SMILES | RBX1-CUL1 inh
CCOc1ccc(NC(=S)Nc2ccc3nsnc3c2)cc1 | 51*
CCOc1cc(-c2ccc(O)cc2)cc(=O)c2c(C)oc(C)c12 | -18
O=C1NC(=Nc2cccc(C(F)(F)F)c2)S/C1=C\c1cc(O)c(O)c(Br)c1 | 30*
CC1=NN(c2ccccn2)C(=O)C1 | 1
COC(=O)[C@H]1CC2C(=O)C=C(c3ccccc3)C1N2C (stereo not given in full) | 39*
COc1cccc(/C=C2\SC(=Nc3cccc(Cl)c3C)NC2=O)c1OCC(=O)O | 2
C=CCn1c(CNc2cccc3ccccc23)nnc1SC(C)C(=O)N/N=C/c1ccc(OC)cc1OC (stereo not given) | 42*
CCN1CC=C2C(C#N)C(=N)C(C#N)(C#N)[C@H](c3ccc4c(c3)OCO4)[C@H]2C1 (stereo not given in full) | -5
O=C1/C(=C/c2ccco2)CCc2c1cnc1ccc3ccccc3c21 | 8
COCCNC(=O)CCC1CCN(Cc2cnn(-c3ccccc3OC)c2)CC1 | 3
Cc1ccccc1N1C(=O)/C(=C/c2cc(Cl)cc(Cl)c2O)C(=O)NC1=S | 7
O=C(N/N=C/c1ccc(-c2cccc(C(=O)O)c2)o1)Nc1ccc(Cl)cc1 | 1
CN1C(=O)C(=Cc2cc(Br)c(N(C)C)o2)C(=O)N(C)C1=O | 0
CN1C(=O)C(C(=O)/C=C/c2ccccc2)C(=O)N(C)C1=O | 0
Cc1cc(Br)cc(Br)c1OCC(=O)Nc1ccc(CN2CCOCC2)cc1 | 2
OCc1ccc(Sc2ccc(Cl)cc2)cc1 | -3
COc1cc(C(=O)Oc2ccc3c(=O)c(Oc4ccccc4)c(C(F)(F)F)oc3c2)cc(OC)c1OC | 2
COC(=O)c1ccc(C2Nc3ccccc3-c3nnc(SCc4ccc(C)cc4)nc3O2)cc1 (stereo not given) | -3
CN(C(=S)NC(=O)c1ccccc1Br)c1ccccc1 | -2
COc1ccc(C(C[N+](=O)[O-])c2c(-c3ccccc3O)[nH][nH]c2=O)cc1 (stereo not given) | 0
CCCCOC(=O)c1cc(-c2ccc(CC3=NC(=S)NC3=O)o2)ccc1Cl | 1
Cc1cc(C)cc(NS(=O)(=O)c2cc3[nH]c(=O)c(=O)[nH]c3cc2C)c1 | -8
COc1ccccc1/C=C/C(=O)c1ccccc1 | 2
O=C(N/N=C/c1cc2c(cc1[N+](=O)[O-])OCO2)C12CC3CC(CC(C3)C1)C2 | 5
CC1(C)COC2(NC1=O)c1ccccc1-c1ccccc12 | 10
SMILES | RBX1-CUL1 inh
CC1=NN(c2ccccc2)C(=O)/C1=C/c1ccccc1OCc1ccc(C(=O)O)cc1 | 51*
COc1ccc(CCn2c(O)cc3nn(-c4nc5ccccc5s4)c(=O)c-3c2C)cc1 | 80*
O=C1NN(c2ccccc2)C(=O)/C1=C/c1cc(Cl)cc(Cl)c1OCCCOc1ccc(Cl)cc1 | 11
O=C(/C=C/c1c(Cl)cccc1Cl)Nc1ncccn1 | -3
COc1c(C)cc(S(=O)(=O)NC(C)C)c(C)c1C | -12
O=C(O)c1ccc(Sc2ccccc2C(=O)O)cc1 | 2
Cc1ccc(OCCCCN2CCNCC2)c(C(C)(C)C)c1 | 25*
CN(C)c1ccccc1/C=C1\Oc2ccccc2C1=O | 27*
COc1cccc(/C=C2\SC(=Nc3ccc(C)c(Cl)c3)NC2=O)c1OCC(=O)O | 97*
Cc1ccc(-c2ccc(/C=C3/SC(=S)NC3=O)o2)c(Br)c1 | 96*
CC12CN3CC(C)(CN(C1)C3c1ccccc1Cl)C2O (stereo not given) | -3
O=C1NC(=S)N=C1Cc1ccc(-c2cc(C(=O)O)ccc2Cl)o1 | 10
CN1CCN(c2ncccc2CNC(=O)C[C@@H]2C[C@@H]3C=C[C@H]2C3)CC1 | -9
CC(=O)c1ccccc1-c1ccccc1C(C)=O | 13
O=C(CSc1nc2ccccc2c(=O)[nH]1)c1ccc(O)c(O)c1 | 103*
CCN(CC)CCN=CC1C(=O)N(c2c(Cl)cccc2Cl)c2ccccc21 (stereo not given) | 4
Nc1cccc(C(=O)OCC(=O)c2ccccc2)c1 | -6
COc1ccccc1Oc1cc(-n2nc(SC)c(C#N)c2N)ncn1 | -4
CCCCOC(=O)C(C)n1cnc2sc3c(c2c1=O)CCC(C)C3 (stereo not given) | 5
O=C1NC(=S)N(c2ccccc2F)C(=O)/C1=C/c1cccn1-c1cccc(C(=O)O)c1 | 101*
CSc1ncc(CNCc2cccnc2Oc2ccc(C)nc2)cn1 | 4
O=C1NN(c2ccccc2)C(=O)/C1=C/c1cccc(OCc2ccc(Cl)c(Cl)c2)c1 | 7
Cc1ccc(N2NC(=O)/C(=C/c3cccc(Br)c3)C2=O)cc1 | -12
Cc1ccsc1/C=C1/SC(=O)N(Cc2cc3c(cc2Cl)OCO3)C1=O | -7
CC(=O)c1ccccc(OC(=O)c2ccccc2)c1=O | 81*
SMILES | RBX1-CUL1 inh
O=C1CCCc2c1c1cccc3c1n2CCC3 | 5
COc1ccc(N=CC2C(=O)Oc3ccccc3C2=O)cc1 (stereo not given) | 0
O=C1/C(=C/c2ccc(O)cc2)CS(=O)(=O)c2ccccc21 | 6
CCOc1cc(/C=C2\C(=O)NN(c3ccccc3)C2=O)cc(Br)c1OCc1cccc(C)c1 | 2
CCN(CC)c1ccc(/C=C2\C(=O)NC(=O)N(c3ccc(Br)c(C)c3)C2=O)cc1 | -40
O=C(O)CNS(=O)(=O)c1cccc2ccccc12 | 7
O=C(CN1CCCCC1)Nc1ccc(F)c(F)c1 | -1
C=CCN(Cc1cnc(Nc2ccccc2C)s1)C1CCS(=O)(=O)C1 (stereo not given) | 9
O=C(O)C#CC12CC3CC(CC(C3)C1)C2 | 0
Cc1nnc(Cl)c2ccccc12 | -3
COc1ccc(N/N=C(\C#N)C(=O)c2ccc(C)cc2)cc1 | -11
COc1ccc2c(c1)SC(c1ccc(OC)c(C)c1)CCN2Cc1cnn(C)c1C (stereo not given) | 5
CN1CCN(C2=C(C(=O)Nc3ccccc3)S(=O)(=O)c3ccccc32)CC1 | 12
O=S(=O)(O)SCCN1CCc2ccccc21 | 28*
O=C(O)CCn1c(=O)oc2cc(Br)ccc21 | 6
COc1ccc(CNc2c(F)c(F)c3nc4snc(C)c4cc3c2F)cc1 | -6
CC(NC(=O)C1CC=CCC1C(=O)O)C12CC3CC(CC(C3)C1)C2 (stereo not given) | -1
O=C1C(=O)N(c2ccccc2)N=C(c2ccccc2)C1C(=O)c1ccccc1 (stereo not given) | -1
CCOC(=O)c1c(C)sc(-c2c(-c3cccc(Cl)c3)[nH]c3c2c(=O)n(C)c(=O)n3C)c1O | 45*
COc1cc(/C=C2\C(=O)NC(=O)N(c3cc(C)cc(C)c3)C2=O)cc(Br)c1O | 7
COc1ccc(OC)c(NC(=O)c2c(NCc3sccc3C)sc3c2CCCCC3)c1 | 3
Cc1ccc(-c2[nH]nc3c2C(c2cc(Br)c(O)c(Br)c2)C(C#N)C(=N)O3)c(C)c1 (stereo not given) | -14
Cc1ccc(Sc2cc(NS(=O)(=O)c3ccccc3)c3ccccc3c2O)cc1 | 70*
CCOC(=O)[C@@H]1Nc2ccc(Br)cc2[C@@H]2C=CC[C@H]12 | 2
CC(=O)c1c(=O)n(O)cc2ccccc12 | 91*
COc1cc(C2CC(c3c(O)ccc4c(C)cc(=O)oc34)=Nc3ccccc3N2)ccc1O (stereo not given) | -3
Cc1cc(C)c(NC(=O)CSc2nnc(COc3c(C)cccc3C)o2)c(C)c1 | -5
Cc1cc(/C=C2\SC(=Nc3ccc(Cl)cc3)NC2=O)c(C)n1-c1cc(C(=O)O)cc(C(=O)O)c1 | 100*
C[C@@H]1CN(C(=O)c2nc3ccc(Cl)cn3c2CNCCN2CCC(O)CC2)C[C@H](C)O1 | 3
